The text below walks through data of PubChem BioAssay AID651595 (National Center for Advancing Translational Sciences (NCATS), 2012).

The structures appear in SMILES notation. The whole screen tested about 1,100 compounds, of which fewer than 10 were called active. About 6% were inconclusive and are not listed. These entries were drawn from the full list. A number with no mark means an inactive call. Calls come from the whole dose curve; as a rule, active = well fitted cell-killing curve with a large enough effect; inconclusive = small, poorly fitted or top-dose-only effect; inactive = flat fitted curve, though single readings scatter.
Potency is the fitted concentration of half-maximal effect.

The experiment in a line: qHTS of Nrf2 Activators: Hit Validation in Cytotox Assay. For activity change, negative = cytotoxicity: 0% is about no effect.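 Note: compound exposure lasted 24 hours before the ATP readout.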 The note with it: Cell viability counter-screen for Nrf2 activator hits; series mostly up to 46.1 µM; activity change, negative = cytotoxicity: at the top concentration. The source says:
Many diseases have some form of oxidative stress injury and ties to inflammation, causing a host of problems for the patient. The antioxidant response element (ARE) plays an important role in alleviating the harmful effects of oxidative stress. The antioxidant response element (ARE) is a transcriptional regulatory element involved in the activation of genes coding for a number of antioxidant proteins and detoxifying enzymes. These enzymes work in concert to protect tissues from oxidative insults and chemical toxicities in human hepatocytes and immune cells. The protective effects of ARE activation are primarily triggered through Nrf2 (NF-E2-related factor) binding to and activating AREs. It is known that Nrf2 controls the production of over 250 antioxidant and detoxification proteins (Hu et al., 2006), thereby protecting tissues by increasing cellular antioxidant content and suppressing inflammatory signaling pathways. The transcription factor Nrf2 is a central link between oxidative chemicals, such as phenolic antioxidants and electrophilic compounds, and the activation of ARE. Nrf2 levels are constitutively low as a consequence of its interaction with Keap1, which targets its degradation (Zipper and Mulcahy, 2002). Electrophiles react with key cysteine residues in Keap1, releasing Nrf2 and allowing its translocation to the nucleus. Once within the nucleus, Nrf2 complexes with coactivators such as p300, and binds to the AREs to induce gene transcription of cytoprotective enzymes, resulting in the prevention of toxicity. Activation of Nrf2 protects tissues by increasing cellular antioxidant content and suppressing inflammatory signaling pathways. Identifying novel and potent Nrf2 activators by using the AREc32 cell line to detect ARE activation by small molecules will lead to the identification and development of probes to study protective pathways in multiple tissues. These specific probes are essential to study the ARE pathway, and eventually to determine whether this pathway does activate genes that could protect against a host of diseases, including cardiovascular diseases, obesity, diabetes, Alzheimer's, and Parkinson's disease.
This project's aim is to identify novel and potent Nrf2 activators by using the AREc32 cell line to detect ARE activation by small molecules, which will lead to the identification and development of probes to study the ARE pathway. Cytotoxic compounds are flagged as active, and inactivity is desired in this assay.
NIH Chemical Genomics Center [NCGC]
NIH Molecular Libraries Probe Centers Network [MLPCN]
Assay Submitter (PI): Curtis Klaassen, University of Kansas Medical Center
Cell viability after compound treatment was measured using a luciferase-coupled ATP quantitation assay (CellTiter-Glo, Promega) in AREc32_fluc cells. The change of intracellular ATP content indicates the number of metabolically competent cells after compound treatment. AREc32_fluc cells were harvested from T225 flask and resuspended in phenol red free OPTI-MEM medium with 5% FBS. Then 5 microL of 200,000 cells/ml resuspended cells was dispensed into each well of white, solid bottom, 1536-well tissue culture-treated plates using a Multidrop Combi dispenser. After overnight culture at 37 degrees C with 5% CO2, a total of 23 nL of compounds at 7 selected concentrations from the cherry pick or positive control (40 uM stock of CDDO-IM and 2 mM of tBHQ) in DMSO was transferred to each well of the assay plate using a pintool (Kalypsys, San Diego, CA), and the plates were further incubated at 37 degrees C with 5% CO2 for 24 hours. After that, 4 microL of CellTilter-GloTM luminescent substrate mix (Promega) was added to each well. The plate was incubated at room temperature for 30 minutes. The plates were measured on a ViewLux plate reader (PerkinElmer) with clear filter.
On to `CN1CCCC1CCNc1ccc2c(=O)c3ccccc3oc2c1` (stereo not given), for which the “activity change, negative = cytotoxicity” value is 0.572%. Same read-out and setting: the figure for `Cc1cc(C)c(C#N)c(SCC(=O)c2cccs2)n1` is 3.09%; for `Cc1c(Cl)cccc1NC(=S)NC(=O)c1ccccc1` it is -23.4%; for `c1ccc(N2CC3COc4ccccc4C3=N2)cc1` (stereo not given) it is 4.77%.

Turning to `CC(C)CCn1c(O)c(N=Nc2ccccn2)c2ccccc21`, the “activity change, negative = cytotoxicity” value was 5.08%. Turning to `CCCn1c(-c2cccs2)nc2nc3ccccc3nc21`, the “activity change, negative = cytotoxicity” value is 5.71%. `O=C(NCc1ccco1)c1ccccc1-c1nc(-c2ccc(F)cc2)no1`: the “activity change, negative = cytotoxicity” value is 2.78%.

For the compound `Cc1ccc2ccc(C3C(=O)c4ccccc4C3=O)nc2c1`, the “activity change, negative = cytotoxicity” value is 3.2%. As for `C/C(=N\NC(=O)COc1ccccc1[N+](=O)[O-])c1cccs1`, the “activity change, negative = cytotoxicity” value is 3.87%. Same read-out and setting: the figure for `c1ccc2c(c1)nnn2-c1ncnc2sccc12` is 3.73%; for `Cc1cc(=O)oc2c(C(=O)/C=C\c3cccs3)c(O)ccc12` it is -9.76%. Still for that read-out and setting: the figure for `NC(=O)c1c(NC(=O)c2ccco2)sc2c1CCC2` is 1.87%; for `O=C(NC(=S)Nc1ccc(Br)cn1)c1cccs1` it is 2%; for `Nc1ccc2c(c1)Cc1c(F)cccc1-2` it is 6.2%.

In the case of `c1ccc2c(-c3nc4ncccc4o3)cccc2c1`, the “activity change, negative = cytotoxicity” value was -2%. As to `CS(=O)(=O)Nc1ccc(C(=O)Nc2cccc([N+](=O)[O-])c2)cc1`, the “activity change, negative = cytotoxicity” value was -7.34%.

Consider `Fc1ccccc1-c1nc(-c2ccc(Cl)cc2)no1`, for which the “activity change, negative = cytotoxicity” value was -0.963%.

Turning to `CCn1c(SCC(=O)N/N=C/C=C/c2ccco2)nc2ccccc21`, the “activity change, negative = cytotoxicity” value is -2.98%.

With `COc1cc(/C=N/Nc2nc3ccccc3s2)ccc1OC(=O)c1ccccc1F`, the “activity change, negative = cytotoxicity” value is 2.19%.

For the compound `O=C(Nc1ccccn1)Nc1ccccc1Cl`, the “activity change, negative = cytotoxicity” value is 6.29%. Same read-out and setting: under `CCCCn1c(O)c(N=Nc2ccccn2)c2ccccc21` stands -4.62%; under `CCNc1ccc(-c2nc(-c3ccco3)no2)cc1[N+](=O)[O-]`, 4.03%.

For the compound `COC(=O)c1sccc1NC(=O)c1cccc(OC)c1`, the “activity change, negative = cytotoxicity” value was -4.2%. Same read-out and setting: the figure for `O=[N+]([O-])c1ccc(SCc2ccco2)cc1N1CCOCC1` is -8.19%; for `O=c1[nH]c(O)c(/C=C2\C=Nc3ccc(Br)cc32)[nH]1` it is 8.92%.

`Cc1ccc(N=C2NC(=O)S/C2=C\c2ccco2)cc1`: the “activity change, negative = cytotoxicity” value is -1.78%. As to `Clc1ccc(C=Cc2ccccn2)cc1`, the “activity change, negative = cytotoxicity” value was 1.25%. Regarding `c1cncc(-c2noc(-c3cccc4ccccc34)n2)c1`, the “activity change, negative = cytotoxicity” value was -0.825%. Regarding `COc1ccc(C=O)cc1OS(=O)(=O)c1ccccc1[N+](=O)[O-]`, the “activity change, negative = cytotoxicity” value was 3.78%. As for `Cc1cc(SCC(=O)c2cccs2)nc2ccccc12`, the “activity change, negative = cytotoxicity” value is -9.71%.

On to `Cc1cc(=O)n2nc(-c3ccccc3)sc2c1C#N`, for which the “activity change, negative = cytotoxicity” value is 1.07%.

Turning to `N#C/C(=C(/O)c1ccco1)c1nc2ccccc2[nH]1`, the “activity change, negative = cytotoxicity” value was -1.76%. Still for that read-out and setting: under `O=C(Nc1ccccc1[N+](=O)[O-])C1COc2ccccc2O1` (stereo not given) stands 1.87%; under `N#CC1CC(c2ccccc2)=NN1c1ccccc1[N+](=O)[O-]` (stereo not given), -5.07%; under `O=C(N/N=C\c1ccco1)Nc1cccc(Cl)c1`, -10.8%. As for `O=C(Nc1ccccn1)c1csc2c1CCCC2`, the “activity change, negative = cytotoxicity” value is -2.81%. Consider `C(=Cc1cnnc2ccccc12)c1ccccc1`, for which the “activity change, negative = cytotoxicity” value was -3.58%. On the same count and under the same terms, the figure for `CCOC(=O)N/N=C\C=C\c1ccco1` is 2.28%; for `C#CCSc1nc(-c2ccccc2)cc(C(F)(F)F)c1C#N` it is 5.58%.

Consider `CC(=O)c1cccc(NC(=O)c2cc(Cl)sc2Cl)c1`, for which the “activity change, negative = cytotoxicity” value was 2.61%. On the same count and under the same terms, under `O=C(Nc1nnc(-c2cccs2)s1)c1cccc(F)c1` stands 7.96%. Same read-out and setting: the figure for `Cc1cc(C)c2c(N)c(C(=O)c3ccc(Br)cc3)oc2n1` is -19.8%.

For the compound `O=C1C(Cl)=C(N2CCN(c3ccccc3[N+](=O)[O-])CC2)C(=O)c2ccccc21`, the Potency is 18.4 µM (active). Regarding `Cc1[nH]c2ccccc2c1N=Nc1ccccc1F`, the “activity change, negative = cytotoxicity” value is -1.48%. `N#C/C(=C(/O)c1ccc(Br)s1)c1nc2ccccc2[nH]1`: the “activity change, negative = cytotoxicity” value is -1.87%. For `Cc1nc(-c2ccccn2)sc1C(=O)Nc1ccc(F)cc1`, the “activity change, negative = cytotoxicity” value is 7.45%. Turning to `COc1ccc(Cl)cc1-c1nc(-c2ccncc2)no1`, the “activity change, negative = cytotoxicity” value is 0.603%. As for `Cc1ccc([N+](=O)[O-])c(OCc2ncc(Cl)n2C)c1`, the “activity change, negative = cytotoxicity” value is -2.21%. Same read-out and setting: the figure for `O=C(Cn1ncc(Cl)c(Cl)c1=O)NC1CCS(=O)(=O)C1` (stereo not given) is 8.46%.

As to `O=c1[nH]ncc(N/N=C\c2cccs2)c1Cl`, the “activity change, negative = cytotoxicity” value was 2.39%. Still for that read-out and setting: the figure for `N#Cc1cccn1-c1nccc(-c2cccs2)n1` is 6.19%; for `O=C(/C=C/c1ccco1)Nc1cccnc1Cl` it is -10.5%. For `O=C(Nc1ccccc1F)c1cc(-c2ccco2)nc2ccccc12`, the “activity change, negative = cytotoxicity” value is 9.87%. Same read-out and setting: under `Cn1c(N/N=C/c2cccs2)cc(=O)n(C)c1=O` stands 1.17%; under `CN1c2ccsc2/C(=N/Nc2ccccc2)CS1(=O)=O`, -1.51%. Still for that read-out and setting: under `O=C(Nc1cc(-c2nc3cc(Cl)ccc3o2)ccc1Cl)c1ccco1` stands 2.73%; under `O=C(/C=C/c1ccccc1Cl)Nc1nc(-c2cccs2)ns1`, -0.488%.

Regarding `Cc1ccc(C)c(/C=N/Nc2ccccn2)c1`, the “activity change, negative = cytotoxicity” value is 9.8%. For `S=c1nc(-c2ccccc2)[nH]c2ccc(Br)cc12`, the “activity change, negative = cytotoxicity” value is 8.86%.

Take `O=C1/C(=C/c2ccccc2O)SC(=S)N1Cc1cccnc1`: the “activity change, negative = cytotoxicity” value is 4.53%.
